Laboratory results from PubChem BioAssay (NCATS).
Records with an inconclusive call do not appear. Values without a mark were called inactive. Active and inactive are the calls of the source. Calls follow the shape of the dose curve; as a rule, active = well fitted inhibition curve with a large enough effect; inconclusive = small, poorly fitted or top-dose-only effect; inactive = no such curve, though single readings can be large or run the other way.

tested on: Zika virus NS2B-NS3 protease (unlinked complex); assay: Primary screen GU Rhodamine qHTS for Zika virus inhibitors: Unlinked NS2B-NS3 protease assay (AID 1347159); settings: Recombinant ZIKV NS2B-NS3 protease, Rhodamine110 substrate fluorescence; series mostly up to 107 µM; activity change, negative = inhibition: at the top concentration; also: nearly all actives have a fitted effect of over 60% in size
Method in brief: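 Noncovalent NS2B hydrophilic domain/NS3 protease complex (25 nM final) in 10 mM Tris-HCl pH 8.0, 0.01% Tween 20, preincubated 15 min with compounds (up to 114 microM), then 1.5 microM Rhodamine110 substrate. Fluorescence change over 15 min fitted to 4-parameter Hill.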
% is scaled to controls: 0 for no effect and ±100 for the full control effect; potency is read from the fitted curve at half-maximal effect.

SMILES	activity change, negative = inhibition	Potency
CCOC(=O)C1=Cc2ccc(C(F)(F)C(F)(F)F)cc2N=C(N)C1	0.485%	
Cn1ncnc1[C@@H]1c2n[nH]c(=O)c3cc(F)cc(c23)N[C@H]1c1ccc(F)cc1	24%	
Cc1ccc(S(=O)(=O)N2CCC[C@H]2c2ccc(F)cc2)cc1	1.63%	
COc1cc2c(cc1OCCCN1CCCC1)N=C(N)C21CCC1	6.09%	
COc1cc(C#N)ccc1S(=O)(=O)Nc1ccc2c(c1)cc(C)c(=O)n2C	0%	
C=C(COC(=O)C(O)C(O)CN)C12OC1C1(C)C(=CC2=O)C(O)C(O)CC1C (configuration not stated)	83.1%	
CC[C@H](C)/C=C(C)/C=C/C1=CC2=C(Cl)C(=O)[C@](C)(O)[C@H](OC(C)=O)[C@H]2CO1		10 µM (active)
CC1(CO)CC(O)[C@]2(C(=O)O)CCC34CC3(C=CC3[C@]5(C)C(CC[C@]34C)C(C)(CO)[C@@H](O)[C@H](O)[C@@H]5O)C2C1 (some centres not stated)	1.41% [at 57.1 µM]	
O=C(NC1(c2ccccc2)CC1)c1c(CN2CCC(N3CCCCC3)CC2)c(-c2cccc(C(F)(F)F)c2)nc2cc(Br)ccc12	53.3%	
COc1ccc2cc3c(NC(=O)c4ccco4)nn(C)c3nc2c1	0%	
Cc1c(NC(=O)OCC2COCCN2)cn2ncnc(Nc3ccc4c(cnn4Cc4cccc(F)c4)c3)c12 (configuration not stated)	127%	
CC(C)OC(=O)N1CCC(Oc2ncnc3c2cnn3-c2ccc(S(C)(=O)=O)cc2F)CC1	-18.8%	
COc1c(C)cnc(Cn2cc(C#CCC(C)(C)O)c3c(Cl)nc(N)nc32)c1C	37.7%	
CN(C)CCOc1cc(NS(=O)(=O)c2c(Cl)cc(C(F)(F)F)cc2Cl)ccc1Cl		5.62 µM (active)
CC(C)(O)C1CC(=O)C2(C)C(CCC3(C)C(c4ccoc4)OC(=O)C4OC432)C12CCC(=O)OC2 (configuration not stated)	-14.1% [at 57.1 µM]	
NC(=O)C1=CC2C3C=CC2C(OC3=O)O1 (configuration not stated)	-0.619% [at 171 µM]	
O=C(c1ccccn1)N(Cc1cccs1)C1(C(=O)NC2CCCCC2)CCCCC1	-3.3%	
COc1ccc(CCN(C)CCCOc2nsc(-c3ccccc3)n2)cc1OC	30.2%	
C[C@@H]1O[C@@H](O[C@H]2CC[C@@]3(C)C(CC[C@]4(C)C3CC=C3[C@@H]5CC(C)(C)CC[C@]5(C(=O)O[C@@H]5O[C@H](CO)[C@@H](O)[C@H](O)[C@H]5O)CC[C@]34C)[C@]2(C)CO)[C@H](O)[C@H](O[C@@H]2O[C@H](CO)[C@@H](O)[C@H](O)[C@H]2O)[C@H]1O (some centres not stated)	22.1% [at 32.5 µM]	

SMILES	activity change, negative = inhibition	Potency
C=C1C(=O)O[C@@H]2C[C@@]3(C)CCCC(=C)[C@]3(O)C[C@H]12	16.4%	
COc1cc(O)cc(OC2OC(CO)C(O)C(O)C2O)c1 (configuration not stated)	-9.29%	
C=C1C(=O)O[C@H]2C3=C(C)CCC[C@]3(C)C(=O)C[C@@H]12	-0.0603%	
CCCCNc1ncc2c(-c3ccc(S(=O)(=O)N4CCOCC4)cc3)nn(C3CCC(O)CC3)c2n1 (configuration not stated)	-4.75%	
CC(C)(CO)c1cc2cc(NC(=O)C3(c4ccc5c(c4)OC(F)(F)O5)CC3)c(F)cc2n1CC(O)CO (configuration not stated)	3.31%	
Nc1nc(OCc2cc(Br)cs2)c2[nH]cnc2n1	0%	
O=C(NC[C@H](O)CN1CCc2ccccc2C1)c1ccnc(NC2CCC2)c1	-15.8%	
O=C(CSc1nc2ccccc2c(=O)n1-c1ccccc1)Nc1ccc2c(c1)CCC2	12.6%	
CC(=O)O[C@H]1C[C@H](OC(C)=O)[C@]2(C)[C@H](CC[C@@]34O[C@@H]3C3=C(C)C(=O)O[C@@H]3C[C@H]42)C1(C)C	1.5% [at 57.1 µM]	
Cn1nc(C(C)(C)C)cc1C(=O)N[C@@H](Cc1cccc(Cl)c1)C(=O)NCC#N	-17.1%	
COc1cc(C(=O)NCC2(N(C)C)CCCC2)cc(OC)c1OCc1ccccc1	27.9%	
CCOc1cc(C(C)(C)C)ccc1C1=N[C@@](C)(c2ccc(Cl)cc2)[C@@](C)(c2ccc(Cl)cc2)N1C(=O)N1CCN(CC(=O)N2CCOCC2)CC1	-16.1%	
COC(=O)CC[C@@H](C)C1CCC2C3CCC4C[C@H](OC(C)=O)CCC4(C)C3C[C@H](O)C21C (some centres not stated)	-3.67%	
Fc1ccc(CN2CCC(Nc3ccc(C(F)(F)F)nn3)CC2)cc1F	117%	
N#Cc1ccc(O[C@@H]2c3ccccc3C[C@H]2N2CCC[C@@H](N)C2)c(Cl)c1	182%	
COc1nc2ccc(Br)cc2cc1[C@@H](c1ccccc1)[C@@](O)(CCN(C)C)c1cccc2ccccc12	-20.1%	
NC(=O)c1nc(Nc2ccccc2)sc1NC(=O)C1CCCCC1	2.7%	
C=C(C)C(=O)O[C@H]1[C@H]2C(=C)C(=O)O[C@@H]2C[C@@H](C)[C@@H]2O[C@@H]2C(=O)[C@](C)(O)[C@@H]1OC(=O)C(=C)C	19.8% [at 57.1 µM]	
